Data reported in the supplement of paper PMC6555819.

Test system: VDR:RXRa (NR concentration 270 nM, RXRa partner concentration 90 nM)
Test: PBM binding z-score (relative to random genomic background probes); higher = stronger binding; sequences stand for … in GC…GCGATTGACAGCGTAGAATGAAGG
Procedure: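 Protein-binding microarray (Agilent 4x180K custom design, double-stranded 60-nt probes: 5' GC cap, 34-nt variable region, 24-nt constant primer region; full probe sequence given). Purified or IVT nuclear receptor:RXRα heterodimers (3:1 NR:RXRα, mostly 270:90 nM) or homodimers were incubated for 1 h in PBS with 2% milk and no ligand, then detected with Alexa488 antibodies. Fluorescence from o1-orientation probes (~5 replicates averaged) was converted to z-scores against 500 random hg19 background probes. Variable regions are seed direct-repeat (DR0–DR5) sites, all their single-nucleotide variants and half-site ablations.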

Sequence | PBM binding z-score
CCTAGTTGGTCAGGAGTTCACACACCGGATATGA | 3.54
CAAACTAGGTCAAGAGGTCCAAGTCCGCTTCCCG | 4.71
CAAACTAGGTCACCGGAGGGTCAAAGTCCGCATG | 5.82
AGAATGAGGTTATACGTAGATCAGGTAAGAAAGT | 1.58
GCTTGTAGATCTAGGTTAAGAAAGACTAAGCTAA | -0.392
CGTCCAAGGTCAGCAGATCAGTGAAAGCGACGTG | 2.37
TCATATAGGTAACTGCTAGGTGAAAGTCCGATCT | 0.632
TCTTGTAGATCAACCAGGTTAAGAAAGCCTGAGT | 1.04
GGAACGAGGGCAAGCTGATAGCAGAGTTTGATGG | 0.0958
TCTAGTTGGTCAAAGGGCACACACTCGAAATGCG | 1.78
ATCTCTAGGTATGACTCAGTTCAGTGAAGAACGC | 1.01
GCCGACAGGTGAAACGCAGGTAACTCAGGGTGGC | -0.543
CCAGGCAGGTGAGAAGGTAACTCAGCCTCGATTA | -0.539
GGAACGAGGGCATTCGAGTTGATATCATGGCGAT | 3.92
CCAGACAGATGAAAGGTAACTCAGTCTGGTACGC | 0.208
CCTCTTAGTTGACCATAAGGGCAACCGAAGCTCG | 0.969
GCTGCTAGGTCAGGTCGGTCAGCTAACGGGTACG | 1.09
CATACAGGGTGAGCTAGGCCAGAGTAGGGACGGC | -0.189
TCTATTATTTGAAGGGCAACCGACGAGTCCGTTT | 1.55
CCGAATGGGGCAGAAAGGTTACCATACCATCCGG | 1.33

Sequence | PBM binding z-score
CCGCCTGGGGCAGAAAGGTTACCATACCATCCGG | 0.57
TCATATAGGTAAATGCTAGGTGAAAGTACGATCT | 1.15
CCTACTGGACCACGAAAGGTCATTGATTCAGTGA | 4.17
CGAACTAGGTCAGAACAGGATAGTGAAGGATGAT | 0.322
TCGAGTAGGTAACCAATGGGGCATTCAGCTTTCT | -0.172
ACTAGCAGGCCAGGGGTCACTCAAGATTAGTCCG | 4.42
TCTTGTAGATCAATAGAGGTTATGAAAGTGCGCT | 1.92
ATATGTAGGTTAGCTGGGGTCACTCAGACTAGGC | 5.64
GGGACTGGGGCAAAGCAGGTTACCATAAGGTTGG | 0.732
CCTACTGGCCCATTCAGAGGTCATTGATCATATG | 3.58
TATACAGGGTCAAAGCCCAGAGTACGAATGTCGA | 4.41
CCTAGTTGATCAGGAGGTCACACACCGGATATGA | 4.08
CCTCGGAGGACAACAGGAGCTCAGAGCTGCCAGA | -0.533
CCTTACGGGTCACTCCAAGTTATAGCATCGGAGT | 2.82
TCAATGAGGTTATAAGATCAGGGAACGTTGCAAA | 1.22
ATATGTAGGTTATCCGGTCATTCAGTTTGCGCAT | 2.65
CGTCCAAGGGCAAGGTCAGTGAAAGAGACTCGAA | 1.59
CCTGCTAGGTCATGGTCAGCTGATCTACAGTATG | 1.95
ATCGAAAGGTCGAGGTGAGTATTGAGAAAGGGAA | 2.46
GCTATTAGTTTAAAGGGCAACCGAATGATTCTCG | 0.65
